Source: PubChem
TrxR1 substrate = is turned over as a substrate by rat TrxR1; Potency, µM (top dose mostly 114 µM), for the others: at the highest dose activity change, negative = substrate turnover; AID 588456; 0.01% of 390,000 active; purified TrxR1 substrate turnover, NADPH consumption readout; further: potency means the concentration at half of the fitted maximal effect; nearly all actives have a fitted effect of over 50% in size
Target sequence (O89049 whole entry, looked up): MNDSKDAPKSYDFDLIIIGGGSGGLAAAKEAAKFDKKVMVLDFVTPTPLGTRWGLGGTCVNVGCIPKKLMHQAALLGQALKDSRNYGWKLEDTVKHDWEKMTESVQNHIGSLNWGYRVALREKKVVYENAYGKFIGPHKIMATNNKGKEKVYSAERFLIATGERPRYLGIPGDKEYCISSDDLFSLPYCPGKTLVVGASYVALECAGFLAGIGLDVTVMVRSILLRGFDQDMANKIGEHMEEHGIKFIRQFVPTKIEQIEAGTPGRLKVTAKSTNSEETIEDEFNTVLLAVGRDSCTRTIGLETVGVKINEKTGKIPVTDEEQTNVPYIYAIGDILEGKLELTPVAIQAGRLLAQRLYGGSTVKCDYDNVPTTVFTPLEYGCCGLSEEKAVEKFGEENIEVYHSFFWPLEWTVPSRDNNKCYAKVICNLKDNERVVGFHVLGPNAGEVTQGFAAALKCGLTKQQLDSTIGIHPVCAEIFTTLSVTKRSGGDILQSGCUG
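Rat TrxR1, dispensed at 90 nM, was prereduced with 400 uM NADPH (final) for 5 min at ~22 deg C, then incubated with compound 15 min before 400 uM selenite. A first-read NADPH fluorescence drop versus no-compound background flagged substrates.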
LDHA inh = inhibitors of human lactate dehydrogenase A; P00338; activity change, % (values are at about 110 or 230 µM); AID 1347041; 0.15% of 480,000 active; purified LDHA, NADH/diaphorase-resazurin fluorescence; stronger effect = lower value; in the data active means activity change below about -30%; inconclusive means mostly about -25% to -30%;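 further: plate controls were DMSO wells for no effect and wells without enzyme for full effect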
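Remaining NADH was detected by diaphorase (0.133 mg/mL) converting 37 µM resazurin to fluorescent resorufin, read at 0 and 20 minutes. The preceding 5-minute room-temperature reaction used 2 nM LDHA, 0.2 mM sodium pyruvate and 0.06 mM NADH at pH 7.4.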
IDH1 R132H inh = human IDH1 R132H inhibition. IDH1-R132H enzyme, NADPH consumption, diaphorase/resazurin fluorescence. Potency, µM (series often up to 76.6 µM), for inactives: at the top dose activity change, negative = inhibition, hits mostly inhibitors. AID 602179. 0.093% of 390,000 active; further: potency means the concentration at half of the fitted maximal effect; nearly all actives have a fitted effect of over 65% in size
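IDH1-R132H (0.5 ug/mL) preincubated 30 min with compound, then NADPH (0.016 mM) and alpha-KG (2 mM) added; 80 min at RT, pH 7.5. Remaining NADPH coupled via diaphorase/resazurin to fluorescence (540/590 nm); concentration-response curves normalized to no-enzyme control.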
TrxR1 inh = inhibitors of rat thioredoxin reductase 1. Potency, µM (top dose mostly 114 µM), for inactives: at the top dose activity change, negative = inhibition, actives largely listed as inhibitors. 1% of 390,000 active. recombinant rTrxR1, NADPH fluorescence consumption, selenite substrate; further: potency means the concentration at half of the fitted maximal effect; nearly all actives have a fitted effect of over 65% in size
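Rat TrxR1 (90 nM in the dispensed reagent) was pre-reduced with 400 uM NADPH for 5 min at room temperature, then incubated with compound for 15 min. After 400 uM selenite was added, NADPH fluorescence (Ex 340/Em 450 nm) was followed for 8 min.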
GLS inh = blocks human kidney-isoform glutaminase activity. AID 624170. O94925. GLS enzymatic activity, qHTS titration. 0.21% of 410,000 active. Potency, µM (series often up to 45.5 µM), without a hit: top-dose activity change, negative = inhibition, usual class: inhibitors; further: potency means the concentration at half of the fitted maximal effect
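Compounds were pin-transferred onto hKGA, after which L-glutamine (1 mM solution) and a detection mix of glutamate oxidase, HRP and Amplex Red were added. Initial and 30 min RT fluorescence reads were collected.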
PKM2 activator = activators of human pyruvate kinase M2. P14618. purified PKM2, Kinase-Glo ATP luminescence, activation; response scale: 0% is enzyme alone, no compound. Potency, µM (top dose mostly 57.5 µM), for the others: at the highest dose activation, usual class: activators. 0.34% of 260,000 active. AID 1631; further: potency means the concentration at half of the fitted maximal effect; nearly all actives have a fitted effect of over 55% in size
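ATP formation by purified human PK-M2, quantified via coupled luciferase luminescence after 1 h at room temperature with 0.1 mM ADP and 0.5 mM PEP final.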
Numbers without * were called inactive; ? = inconclusive; . = no result shown; ! = not confirmed by another sample; [ ] = dose if it differs, or a comment. Most compounds without a hit are left out; they make up all but 1.4% or so of the library. Unless noted, the call rests on the fitted dose curve; in most records, active means well fitted curve in the direction sought with a large enough effect; inconclusive means small, poorly fitted or top-dose-only effect, or another doubt; inactive means no such curve, though single readings can be large; an effect the other way counts as inactive or inconclusive. Unless noted, on the % scale 0 is the no-effect control and ±100 the full control effect.

SMILES	TrxR1 substrate	LDHA inh	IDH1 R132H inh	TrxR1 inh	GLS inh	PKM2 activator
c1ccc(CNC2(c3nnnn3-c3ccccc3)CCCC2)cc1	.	-6	.	.	.	.
N#C/C(=C/c1ccc(N2CCCCCC2)o1)c1ccc(Cl)cc1	-8%	28	11%	8.9µM*	-2%	?
Cn1c(Oc2ccc(-c3ccc(Br)cc3)cc2)c(C#N)c(=O)n(C)c1=O	.	13	.	.	.	.
COc1ccccc1C(=O)N1CCN(Cc2cccnc2)CC1	-3%	-33*	-9%	-6%	-10%	.
C=C(CN(C)C)C(=O)c1ccc(C)cc1C	15%[11.4 µM]	-15	-2%	2µM*	19%	.
Cc1ccccc1CN(C)CCc1ccccn1	-17%	-32*	-8%	-35%	3%	-2%
O=C(Cc1n[nH]c(=O)c2ccccc12)N1CCCC1	.	-2	.	.	.	.
Cc1ccc(-c2cc(-c3ccc(Cl)cc3)c(C#N)c(N)n2)o1	35%	2	6%	50µM*	13%	?
CS(=O)(=O)c1ccc(C(=O)NCCN2C(=O)S/C(=C\c3cccnc3)C2=O)cc1[N+](=O)[O-]	-4%	1	-6%	18µM*	-4%	?
O=C(NCc1ccco1)/C(=C\c1ccco1)NC(=O)c1ccco1	-8%	0	-5%	50µM*	-3%	17%
CNc1n[nH]c(=S)s1	-15%[57.1 µM]	-6	4%	-7%[57.1 µM]	14µM*	-8%
O=S(=O)(c1ccc2c(c1)OCCO2)N1CCN(c2nc(-c3ccccc3)nc3ccccc23)CC1	4%	-7	.	20%	.	.
Cc1ccc(CNC(=O)CCCOc2cc(=O)n(C)c3ccccc23)o1	-4%	-1	6%	40µM*	-3%	13%
CCOC(=O)c1cc(C(C)=O)c(=O)[nH]c1C	-1%	-2	-6%	8%	-2%	-9%
CCS(=O)(=O)Nc1cccc(C2=NN(C(C)=O)C(c3cccs3)C2)c1 (stereo not given)	-14%	-11	0%	-23%	0%	14µM*
Cc1cc(Br)ccc1NC(=O)CNC(=O)CSc1n[nH]c(N)n1	9%	-6	3%	20%	1%	0%
c1coc(Cn2c(-c3ccco3)nc3ccccc32)c1	27%	-2	-1%	3.2µM*	-1%	3%
Nc1nc2c(s1)C(c1ccc(F)c(F)c1)CC(=O)N2 (stereo not given)	.	78	.	.	.	.
O=C(Cn1nc(-c2ccco2)ccc1=O)Nc1ccccc1	.	2	.	.	.	.
O=C(O)c1ccc(-n2cccc2/C=C2/NC(=O)N(c3cccc(Cl)c3)C2=O)cc1	-6%	-3	15%	?	?	?
CN1CCN(C(c2ccc(C(F)(F)F)cc2)c2ccc3cccnc3c2O)CC1 (stereo not given)	-1%	5	-10%	6.3µM*	-2%	3%
COCCn1c(SCC(=O)Nc2ccccc2)nc2c1c(=O)[nH]c(=O)n2C	5%[57.1 µM]	-5	-12%	20%[57.1 µM]	5%	6.3µM*
O=C(c1cccs1)c1no[n+]([O-])c1C(=O)c1cccs1	4%	4	1%	0.71µM*	-47%	0%
Cc1nnnn1/C(=C\c1ccccc1)C(=O)OCC(=O)NC(C)(C)C	-3%	-6	2%	50µM*	-1%	20%
CCn1c2ccccc2c2cc(/C=C3/C=Cc4ccccc43)ccc21	-7%	-55*	.	-8%	.	.
SMILES	TrxR1 substrate	LDHA inh	IDH1 R132H inh	TrxR1 inh	GLS inh	PKM2 activator
COCCNc1nc(-c2cc(C)c(C)cc2C)cs1	-1%[57.1 µM]	-3	4%	18%[57.1 µM]	13µM*	4%
Cc1ccc(NC(=O)CCc2cc(C(C)(C)C)c(O)c(C(C)(C)C)c2)cc1	.	5	.	.	.	.
CCOc1ccc(-c2nc(SCC(=O)Nc3ccc(C)c(C)c3)n3[nH]c(=O)cc3n2)cc1	26%[57.1 µM]	-11	-15%	43%[57.1 µM]	?	.
CS(=O)(=O)c1ccc(C(=O)OCC(=O)Nc2cccnc2Cl)cc1[N+](=O)[O-]	3%	-1	17%	2.5µM*	2%	.
O=C(/C=C/c1ccc(Br)o1)NC(c1ccccc1)c1ccccc1	16%	0	7%	20µM*	-9%	-5%
O=C(Nc1ccccc1Cl)c1ccccc1-c1ccccc1	.	-2	.	.	.	.
Cc1ccc(CN2C(=O)N/C(=C/c3ccc(-c4ccc(C(=O)O)cc4)o3)C2=O)cc1	17%	0	-4%	-16%	?	24%
COc1cccc(-c2nc(CS(=O)CC(=O)O)c(C)o2)c1 (stereo not given)	3%	-6	2%	-34%	-11%	6%
CC(C)(C)NC(=O)CNC(=O)C1CCCCC1	.	8	.	.	.	.
Nc1c(N(CCO)C(=O)/C=C/c2ccco2)c(=O)[nH]c(=O)n1Cc1ccccc1	-6%	3	0%	20µM*	-3%	-2%
O=C(COC(=O)CCSc1ccccc1Cl)Nc1ncc(Cl)cc1Cl	.	-17	.	.	.	.
Cc1cc(C)cc(N2C(=O)CC(Sc3ccccc3C(=O)O)C2=O)c1 (stereo not given)	6%[57.1 µM]	-6	3%	-83%	-6%	4%
N#Cc1nc(-c2ccccc2Cl)oc1N1CCOCC1	72%	-32*!	3%	21%	4%	-7%
C/C=C(\C)C(=O)Nc1cccc(C2=NOC3(C2)C[C@@H](C(N)=O)N(C(=O)c2ccccc2C(=O)c2ccccc2)C3)c1 (stereo not given in full)	0%	7	-1%[38.3 µM]	-5%	3%	-13%
N#Cc1nc(-c2cccc(Cl)c2)oc1NCCCN1CCOCC1	.	16	.	.	.	.
C/C=C/C=C/C(=O)N1CC2(CC(c3cccc(NC(=O)/C=C/C)c3)=NO2)C[C@@H]1C(N)=O (stereo not given in full)	5%	1	-12%	?	-11%	8.9µM*
N#Cc1ccccc1NC(=S)NC(=O)c1cccs1	-7%	-3	3%	2.2µM*	19%	2%
Cn1c(=O)c2c(nc(NCCCO)n2Cc2cccc(Cl)c2)n(C)c1=O	.	-5	.	.	.	.
CCCc1cc(=O)oc2cc(C)cc(OCC(=O)Nc3ccc(S(N)(=O)=O)cc3)c12	-5%	-11	9%	20µM*	10%	.
Cc1cc(Cl)n2c(nc3cc(F)c(F)cc32)c1C#N	2%[57.1 µM]	8	0%	6.3µM*	-10%	1%
CCc1nnc(NS(=O)(=O)c2ccc(NC(=O)OC)cc2)s1	-2%	-4	4%	21%	-1%	28µM*
CCOC(=O)C(C)CC(C)C(=O)N1CCOCCOCCN(C(=O)C(C)CC(C)C(=O)OCC)CCOCC1 (stereo not given)	7%	2	1%	9%	6%	0%
COCCNC(=O)N1CCN(c2oc(-c3ccco3)nc2C#N)CC1	.	2	.	.	.	.
